# Measured values published in PubChem BioAssay (EPA / NIEHS).
# Results filed as inconclusive are left out. Activity calls are given as the source filed them. How the source made its calls, unless noted: active means hit-call score of the fitted dose curve at least 0.9, where 1 is the maximum; inconclusive means response in the unintended direction; inactive means score below 0.9.
# Key:
# PGR (gene 5241) [1] = molecular target: PGR (gene 5241) (UniProt P06401); experiment: TOX21_PR_BLA_Followup_Antagonist_ratio: Tox21 HEK293 Progesterone Receptor (PR) Antagonism Beta-lactamase Follow-Up Assay, Ratio (AID 2283934);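 further: PR-UAS-bla HEK293T cells stimulated with 1 nM R5020 agonist for 16 hr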
# In short: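 Readout is the blue/green (ch2/ch1) substrate cleavage ratio after 2 hours at room temperature, following 16 hr co-treatment of PR-bla HEK293T cells with compound and 1nM promegestone. Multiplexed CellTiter-Glo viability flags cytotoxicity; DMSO baseline.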
# [2] = TOX21_PR_BLA_Followup_Agonist_viability: Viability Assessment in the Tox21 HEK293 Progesterone Receptor (PR) Agonism Beta-lactamase Follow-Up Assay (AID 2283935);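 further: signal loss means lower viability so actives are cytotoxic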
# In short: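 Run multiplexed with the beta-lactamase FRET read, this endpoint measures ATP by CellTiter-Glo luminescence (30 min, room temperature). PR-UAS-bla HEK293T cells received compound 6 hr after plating and were then incubated 16 hr at 37C in 2% stripped serum.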
# [3] = TOX21_PR_LUC_Followup_Antagonist_viability: Viability Assessment in the Tox21 HEK293 Progesterone Receptor (PR) Antagonism Luciferase Follow-Up Assay (AID 2283940)
# In short: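 Viability counter-readout: cellular ATP measured by luciferase luminescence after 16 h compound exposure at 37C of HEK293-PR-A-luc cells, which had been cultured in charcoal-stripped serum and seeded 5 h beforehand.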
# [4] = TOX21_PR_LUC_Followup_Agonist_viability: Viability Assessment in the Tox21 HEK293 Progesterone Receptor (PR) Agonism Luciferase Follow-Up Assay (AID 2283941);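 further: loss of signal means cytotoxicity so actives lower viability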
# In short: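 Cytotoxicity counter-readout in the PR-A luciferase reporter line HEK293, with 16 h compound exposure at 37C after cells were cultured in charcoal-stripped serum. Cellular ATP quantified by CellTiter-Glo luminescence.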
# THRA (gene 7067) [5] = molecular target: THRA (gene 7067) (UniProt P10827); experiment: TOX21_TRA_COA_Agonist_Followup_ratio: Tox21 Thyroid Hormone Receptor alpha Agonism through Coactivator Recruitment Follow-Up Assay, Ratio (AID 2283948; active means hit-call score of the fitted dose curve at least 0.9, where 1 is the maximum; inactive means score below 0.9)
# In short: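 Read-out is the 520/495 nm emission ratio (ex 340 nm), scaled between DMSO-only wells as 0% and T3 wells as 100%. It reflects fluorescein-SRC-2 peptide recruitment to GST-TRα LBD detected via terbium anti-GST antibody.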
# THRB (gene 7068) [6] = molecular target: THRB (gene 7068) (UniProt P10828); experiment: TOX21_TRB_BLA_Agonist_Followup_ratio: Tox21 Thyroid Hormone Receptor beta Agonism Beta-lactamase (BLA) Follow-Up Assay, Ratio (AID 2283954)
# In short: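 Agonist mode: compounds (11-point, triplicate) incubated 18 h with HEK293T cells carrying GAL4-DBD/human TRβ-LBD and UAS-β-lactamase. Blue/green (460/530 nm) FRET ratio read after 2 h CCF4-AM loading; CellTiter-Glo viability run in the same plates.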
# THRB (gene 7068) [7] = molecular target: THRB (gene 7068) (UniProt P10828); experiment: TOX21_TRB_COA_Agonist_Followup_ratio: Tox21 Thyroid Hormone Receptor beta Agonism through Coactivator Recruitment Follow-Up Assay, Ratio (AID 2283963; active means hit-call score of the fitted dose curve at least 0.9, where 1 is the maximum; inactive means score below 0.9)
# In short: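 Agonism is measured as coactivator recruitment in a purified-protein TR-FRET format, using GST-TRβ LBD at 5.0 nM, fluorescein-SRC-2 peptide at 200 nM and Tb-labeled anti-GST antibody at 2 nM. Values are 520:495 nm ratios relative to DMSO (0%) and T3 (100%).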
# [8] = molecular target: Retinoic acid receptor RXR-alpha (Homo sapiens) (UniProt P19793); experiment: TOX21_TR_RXR_BLA_Agonist_Followup_ratio: Tox21 Thyroid Hormone Receptor beta Retinoid X Receptor alpha (RXRa) Agonism Beta-lactamase (BLA) Follow-Up Assay, Ratio (AID 2283968)
# In short: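 Agonist mode: compounds given to RXRa-bla HEK293T cells at 11 concentrations, triplicate, 16 h at 37C/5% CO2. Readout is the 460:530 nm blue/green ratio after 2 h substrate loading at room temperature; DMSO baseline, 9-cis retinoic acid control.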
# PGR (gene 5241) [9] = molecular target: PGR (gene 5241) (UniProt P06401); experiment: TOX21_PR_BLA_Followup_Agonist_ratio: Tox21 HEK293 Progesterone Receptor (PR) Agonism Beta-lactamase Follow-Up Assay, Ratio (AID 2283933)
# In short: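 Beta-lactamase reporter readout: ratio of cleaved (ch2) to uncleaved (ch1) substrate after 2 h room-temperature loading, following 16 h compound exposure at 37C. Cells were PR-UAS-bla HEK293T in 2% charcoal-stripped FBS medium. Viability was multiplexed by CellTiter-Glo.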
# PGR (gene 5241) [10] = molecular target: PGR (gene 5241) (UniProt P06401); experiment: TOX21_PR_LUC_Followup_Agonist: Tox21 HEK293 Progesterone Receptor (PR) Agonism Luciferase Follow-Up Assay (AID 2283937; active means hit-call score of the fitted dose curve at least 0.9, where 1 is the maximum; inactive means score below 0.9)
# In short: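 Agonism scored as luciferase induction over DMSO, read by ONE-Glo after 30 min at RT. Compounds were incubated 16 h at 37C on HEK293-PR-A-luc cells (3,000/well, pre-plated 5 h) previously grown 5 days in charcoal-stripped serum.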
# [11] = CCTE_Harrill_HTTr_Apoptosis_PRF_DMEM_12hr: (Pilot) CCTE's 12-hour Apoptosis Assessment for the High-Throughput Transcriptomics (HTTr) Platform, in MCF-7 cells cultured in phenol red-free DMEM + 10% charcoal-stripped fetal bovine serum, Harrill Lab (AID 2283985; active means hit-call score of the fitted dose curve at least 0.9, where 1 is the maximum; inactive means score below 0.9)
# In short: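 Caspase-3/7 activity by CellEvent Green high content imaging after 12 h compound exposure (eight concentrations) in MCF-7 grown in phenol red-free DMEM plus 10% charcoal-stripped serum; DMSO as baseline.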
# [12] = molecular target: Thyroid hormone receptor alpha (Rattus norvegicus) + Thyroid hormone receptor beta (Rattus norvegicus) (UniProt P18113+P63059); experiment: TOX21_TR_LUC_GH3_Antagonist_Followup: Tox21 GH3 Thyroid Hormone Receptor Antagonism Luciferase Follow-Up Assay (AID 2283942)
# In short: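 Luminescence read-out (ONE-Glo, 30 min at room temperature) in GH3 reporter cells challenged with 1.0 nM T3 final. Compounds ran at 92 uM to 5nM over 15 concentrations for 24 h; DMSO served as negative control and baseline.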
# THRA (gene 7067) [13] = molecular target: THRA (gene 7067) (UniProt P10827); experiment: TOX21_TRA_COA_Antagonist_Followup_ratio: Tox21 Thyroid Hormone Receptor alpha Antagonism through Coactivator Recruitment Follow-Up Assay, Ratio (AID 2283953)
# In short: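 GST-TRα LBD 2.5 nM, BSA 0.10%, + cpd; then FITC-SRC-2 peptide 200 nM + Tb-anti-GST Ab 2 nM. TR-FRET ratio 520/495 nm. Norm: DMSO = 0%, T3 = 100%.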
# [14] = molecular target: Retinoic acid receptor RXR-alpha (Homo sapiens) (UniProt P19793); experiment: TOX21_TR_RXR_BLA_Antagonist_Followup_ratio: Tox21 Thyroid Hormone Receptor beta Retinoid X Receptor alpha (RXRa) Antagonism Beta-lactamase (BLA) Follow-Up Assay, Ratio (AID 2283972)
# In short: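 RXRa-UAS-bla HEK293T cells in phenol red-free DMEM with 2% charcoal-stripped FBS; compounds at 11 concentrations in triplicate, 16 h at 37C. LiveBLAzer FRET-B/CCF4-AM substrate 2 h at room temperature; read as 460:530 nm ratio versus DMSO.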
# [15] = TOX21_TR_RXR_BLA_Antagonist_Followup_viability: Viability Assessment in the Tox21 Thyroid Hormone Receptor beta Retinoid X Receptor alpha (RXRa) Antagonism Beta-lactamase (BLA) Follow-Up Assay (AID 2283979)
# In short: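 RXRa-bla HEK293T cells (2,500/well, phenol red-free DMEM, 2% charcoal-stripped FBS) were attached 5 h, then exposed to compounds at 11 concentrations in triplicate for 16 h at 37C. Viability measured by CellTiter-Glo ATP luminescence, bidirectional fitting versus DMSO.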
# [16] = CCTE_Shafer_MEA_dev_network_spike_peak: CCTE's Neural Network Formation Assay for Mean Number of Electrodes in Network Spike, Shafer Lab (AID 2284049; active means hit-call score of the fitted dose curve at least 0.9, where 1 is the maximum; inactive means score below 0.9;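 on AC50: fitted for loss of signal meaning fewer electrodes in network spikes than DMSO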)
# In short: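 Network-spike peak electrode count from recordings on days 5, 7, 9 and 12 was combined as trapezoidal area under the curve. Rat cortical cultures were treated continuously from plating, with compound renewed at each feed (DIV 5, 9); fits versus DMSO.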
# [17] = CCTE_Shafer_MEA_acute_LDH: CCTE's Lactate Dehydrogenase Assay for Cytotoxicity in the Neural Acute Assay, Shafer Lab (AID 2284086);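 further: active means LDH release rises above DMSO vehicle level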
# In short: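 LDH released during 40 min compound exposure of primary rat cortical cultures, quantified by absorbance at 490 nm in collected medium. Fitting direction positive versus DMSO vehicle.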
# [18] = CCTE_Deisenroth_AIME_96WELL_CTox_Active: Cytotoxicity Assessment (CTOX) in CCTE's 96-well Estrogen Receptor Transactivation Assay with AIME metabolic competence (metabolism positive), Deisenroth Lab (AID 2284028)
# In short: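 Cytotoxicity in VM7Luc4E2 breast cells after 24 h exposure to medium from a 2 h metabolic pre-incubation with induced rat hepatic S9 in alginate microspheres; fluorescent live-cell protease readout, 10-point series 0.002–200 uM, n=4.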
# [19] = CCTE_Deisenroth_AIME_96WELL_CTox_Inactive: Cytotoxicity Assessment (CTOX) in CCTE's 96-well Estrogen Receptor Transactivation Assay without AIME metabolic competence (metabolism negative), Deisenroth Lab (AID 2284029)
# In short: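 Metabolism-negative mode: alginate-water lids without rat S9, 2 h pre-incubation of 10-point series (0.002 - 200 uM). Conditioned medium on VM7Luc4E2 cells 24 h; loss of fluorescent live-cell protease signal marks cytotoxicity.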
# [20] = CCTE_Shafer_MEA_acute_AB: CCTE's Alamar Blue Assay for Cytotoxicity in the Neural Acute Assay, Shafer Lab (AID 2284069);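 further: active compounds lower the viability signal compared with DMSO wells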
# In short: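 Cytotoxicity endpoint for acute MEA exposures of primary rat cortical neurons on day 13 or 15. Resazurin reduction is read fluorescently at 544/590 nm, with DMSO as the negative-control baseline.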
# PGR (gene 5241), sequence (P06401 whole entry, looked up): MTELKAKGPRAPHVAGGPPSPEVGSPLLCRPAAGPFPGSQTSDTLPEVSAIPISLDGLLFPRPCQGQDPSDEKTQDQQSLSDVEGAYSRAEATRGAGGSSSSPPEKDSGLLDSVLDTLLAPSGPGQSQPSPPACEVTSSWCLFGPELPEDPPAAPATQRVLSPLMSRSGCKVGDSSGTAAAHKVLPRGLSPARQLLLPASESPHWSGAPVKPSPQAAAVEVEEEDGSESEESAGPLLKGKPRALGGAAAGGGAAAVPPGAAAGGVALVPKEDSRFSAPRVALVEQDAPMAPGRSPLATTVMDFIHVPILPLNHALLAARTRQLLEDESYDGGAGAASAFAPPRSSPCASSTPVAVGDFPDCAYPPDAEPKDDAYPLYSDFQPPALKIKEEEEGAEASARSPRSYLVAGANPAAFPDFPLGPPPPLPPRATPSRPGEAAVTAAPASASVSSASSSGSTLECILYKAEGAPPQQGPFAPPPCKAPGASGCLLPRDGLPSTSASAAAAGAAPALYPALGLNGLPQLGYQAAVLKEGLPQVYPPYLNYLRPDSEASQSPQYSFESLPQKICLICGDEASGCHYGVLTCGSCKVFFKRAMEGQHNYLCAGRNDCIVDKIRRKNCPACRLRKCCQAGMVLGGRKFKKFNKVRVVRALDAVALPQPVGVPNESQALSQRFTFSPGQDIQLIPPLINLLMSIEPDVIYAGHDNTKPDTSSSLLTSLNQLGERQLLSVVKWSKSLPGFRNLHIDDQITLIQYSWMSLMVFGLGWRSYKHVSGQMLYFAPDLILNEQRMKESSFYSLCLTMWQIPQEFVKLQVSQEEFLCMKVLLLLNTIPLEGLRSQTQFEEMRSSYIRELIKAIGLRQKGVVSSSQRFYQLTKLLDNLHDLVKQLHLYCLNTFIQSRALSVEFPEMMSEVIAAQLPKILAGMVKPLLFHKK
# THRB (gene 7068), sequence (P10828 whole entry, looked up, the tested form may be a part): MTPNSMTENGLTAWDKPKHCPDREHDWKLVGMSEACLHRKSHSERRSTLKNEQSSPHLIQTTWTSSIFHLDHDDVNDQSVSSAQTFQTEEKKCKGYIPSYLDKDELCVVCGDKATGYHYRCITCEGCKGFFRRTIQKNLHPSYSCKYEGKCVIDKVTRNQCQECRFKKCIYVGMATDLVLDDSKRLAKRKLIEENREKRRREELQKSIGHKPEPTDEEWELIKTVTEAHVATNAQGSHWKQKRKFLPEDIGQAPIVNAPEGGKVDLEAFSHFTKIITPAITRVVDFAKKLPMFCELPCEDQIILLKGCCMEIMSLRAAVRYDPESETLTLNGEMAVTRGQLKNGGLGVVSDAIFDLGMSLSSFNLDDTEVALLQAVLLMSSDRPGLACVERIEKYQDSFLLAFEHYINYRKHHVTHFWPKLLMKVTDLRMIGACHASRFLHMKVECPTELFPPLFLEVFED
# THRA (gene 7067), sequence (P10827 whole entry, looked up, the tested form may be a part): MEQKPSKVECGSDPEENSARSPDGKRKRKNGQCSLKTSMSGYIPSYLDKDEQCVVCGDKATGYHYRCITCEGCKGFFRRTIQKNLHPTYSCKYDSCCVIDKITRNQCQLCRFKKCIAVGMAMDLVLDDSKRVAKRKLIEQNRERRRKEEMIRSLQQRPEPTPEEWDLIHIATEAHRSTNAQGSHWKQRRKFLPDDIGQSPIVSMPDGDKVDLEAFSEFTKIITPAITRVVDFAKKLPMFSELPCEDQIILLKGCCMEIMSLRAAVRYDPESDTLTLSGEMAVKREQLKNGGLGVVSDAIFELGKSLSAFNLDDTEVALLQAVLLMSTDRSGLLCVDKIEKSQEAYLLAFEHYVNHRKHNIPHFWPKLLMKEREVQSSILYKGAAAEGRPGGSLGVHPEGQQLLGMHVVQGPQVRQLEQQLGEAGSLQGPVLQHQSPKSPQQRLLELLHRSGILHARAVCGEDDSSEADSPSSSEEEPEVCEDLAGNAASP
# Retinoic acid receptor RXR-alpha (Homo sapiens), sequence (P19793 whole entry, looked up): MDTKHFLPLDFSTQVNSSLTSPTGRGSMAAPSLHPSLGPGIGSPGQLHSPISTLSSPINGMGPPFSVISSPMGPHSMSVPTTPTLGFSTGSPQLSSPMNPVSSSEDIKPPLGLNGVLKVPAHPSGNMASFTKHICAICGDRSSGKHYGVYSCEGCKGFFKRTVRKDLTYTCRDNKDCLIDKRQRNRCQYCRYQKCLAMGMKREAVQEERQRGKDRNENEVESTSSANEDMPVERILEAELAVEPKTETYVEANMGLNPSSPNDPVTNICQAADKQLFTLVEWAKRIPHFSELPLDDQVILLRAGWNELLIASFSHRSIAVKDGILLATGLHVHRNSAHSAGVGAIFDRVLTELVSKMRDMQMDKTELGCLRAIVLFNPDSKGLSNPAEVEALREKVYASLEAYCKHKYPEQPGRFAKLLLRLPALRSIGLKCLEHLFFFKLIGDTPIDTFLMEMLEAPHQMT
compound,measurement,setting,value
O=C1CN=C(c2ccccc2)c2cc(Cl)ccc2N1CC1CC1,AC50,PGR (gene 5241) [1],23000 nM (active)
same,outcome,[2],inactive
same,outcome,[3],inactive
same,outcome,[4],inactive
CCn1cc[n+](C)c1,outcome,THRA (gene 7067) [5],inactive
same,outcome,THRB (gene 7068) [6],inactive
same,outcome,THRB (gene 7068) [7],inactive
same,outcome,[8],inactive
CCC(=O)O[C@@H]1C=C2CCC3C(CCC4(C)C3CC[C@@H]4OC(=O)CC)C2CC1 (stereo partly drawn),AC50,PGR (gene 5241) [9],4480 nM (active)
same,outcome,PGR (gene 5241) [1],inactive
same,outcome,[2],inactive
same,AC50,PGR (gene 5241) [10],165 nM (active)
same,outcome,[4],inactive
CC(C)C(=O)Nc1ccc([N+](=O)[O-])c(C(F)(F)F)c1,outcome,[11],inactive
CCC(C)(C)C(=O)O[C@H]1C[C@@H](C)C=C2C=C[C@H](C)[C@H](CC[C@@H]3C[C@@H](O)CC(=O)O3)[C@H]21,outcome,[11],inactive
CC1COC2(c3ccccc3Cl)c3cc(Cl)ccc3NC(=O)CN12 (stereo not drawn),outcome,PGR (gene 5241) [1],inactive
same,outcome,[2],inactive
same,outcome,[3],inactive
CC1(C)NC(=O)N(c2ccc([N+](=O)[O-])c(C(F)(F)F)c2)C1=O,outcome,[11],inactive
CC[n+]1ccccc1,outcome,[12],inactive
same,outcome,THRA (gene 7067) [13],inactive
same,outcome,[14],inactive
same,outcome,[15],inactive
C[n+]1ccc(-c2cc[n+](C)cc2)cc1,AC50,[16],1380 nM (active)
C#CCN(C)[C@H](C)Cc1ccccc1,outcome,[17],inactive
CP(=O)(O)CC[C@H](N)C(=O)O,outcome,[16],inactive
same,outcome,[17],inactive
CC1(C)[C@@H](C=C(Cl)Cl)[C@@H]1C(=O)O[C@@H](C#N)c1ccc(F)c(Oc2ccccc2)c1,outcome,[17],inactive
CCC(C)(C)c1cc(-n2nc3ccccc3n2)c(O)c(C(C)(C)CC)c1,outcome,[18],inactive
same,outcome,[19],inactive
CP(=O)(O)CCC(N)C(=O)O (stereo not drawn),outcome,[20],inactive
same,outcome,[17],inactive
COP(=O)(OC)SCN1C(=O)c2ccccc2C1=O,outcome,[16],inactive
